Screens (PubChem BioAssay)
UBC13 inh: UBC13 polyubiquitin chain formation inhibitors, primary screen, biochemical, TR-FRET, uHTS; 0.47% of 330,000 active; Ubiquitin-conjugating enzyme E2 N (Homo sapiens), P61088; inhibition, % at 20 µM; in the data active means inhibition above about 45%, passing the limit was not always enough; inconclusive means no clear call, values can overlap the other calls
Target sequence (P61088 whole entry, looked up): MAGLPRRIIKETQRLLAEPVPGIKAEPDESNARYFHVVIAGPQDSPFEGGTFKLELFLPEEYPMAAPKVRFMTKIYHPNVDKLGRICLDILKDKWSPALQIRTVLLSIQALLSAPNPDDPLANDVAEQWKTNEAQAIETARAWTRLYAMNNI
MEKK3 PB1 HTS: modulators of MEKK3-MEK5 PB1 binding, primary screen, biochemical, wildtype MEKK3, multiplex bead flow cytometry, Alexa488-MEK5 | bead-based flow cytometry, Alexa488-MEK5 binding to MEKK3; actives lie on both sides; 0 = blocked by unlabeled MEK5, 100 = vehicle | binding response (% of control), % at 10 µM | 1.4% of 290,000 active | AID 1529, 2009;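 active means binding response more than 3 SD above or below the average of its plate-row segment, actives on both sides; inconclusive means wells at one plate position flagged as instrument error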;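 further: Alexa488 bead fluorescence after subtracting the streptavidin-only scavenger bead signal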
MEKK2wt PB1 HTS: modulators of MEK5 binding to wildtype MEKK2, primary screen, biochemical, multiplex bead flow cytometry, Alexa488-MEK5; Mitogen-activated protein kinase kinase kinase 2 (Homo sapiens), Q9Y2U5; Alexa488-MEK5 binding to MEKK2 WT; actives lie on both sides; binding response (% of control), % at 10 µM; 1.1% of 290,000 active; AID 1531, 2009; in the data active means binding response below about 67% or above about 130%; inconclusive means no clear call, values can overlap the other calls; inactive means in between
MEKK2 mut-MEK5: MEK5 binding signal on mutant MEKK2 PB1, primary screen, biochemical, multiplex bead flow cytometry, Alexa488-MEK5; Alexa488-MEK5 binding to MEKK2 mutant; percent response, % at 10 µM; 0.35% of 290,000 active; AID 1530, 2009; in the data active means percent response above about 24%, passing the limit was not always enough
Casp3 counter: CASP3 inhibitor validation, counterassay for project on UBE2N polyubiquitination blockers, biochemical, one dose; shares compounds with UBC13 inh; Recombinant caspase-3, Caspase-Glo 3/7 luminescence, 60 min; inhibition, % at 20 µM; 4% of 1,400 active; AID 488856, 2010;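 active means mean inhibition across replicates above about 26%, limit read from the data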
Target sequence (P42574 whole entry, looked up): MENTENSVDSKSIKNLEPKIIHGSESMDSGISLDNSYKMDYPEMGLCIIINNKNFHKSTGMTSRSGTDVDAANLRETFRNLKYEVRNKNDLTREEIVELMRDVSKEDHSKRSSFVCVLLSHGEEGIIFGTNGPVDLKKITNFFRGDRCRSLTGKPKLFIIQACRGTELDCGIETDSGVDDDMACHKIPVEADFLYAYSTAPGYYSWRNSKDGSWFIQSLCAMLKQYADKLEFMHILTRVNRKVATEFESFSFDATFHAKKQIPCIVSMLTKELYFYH
UBC13 confirm: UBC13 polyubiquitination inhibitors, single-point retest, confirmation, biochemical, TR-FRET, single concentration; shares compounds with UBC13 inh; inhibition, % at 10 µM; 68% of 1,400 active; in the data active means inhibition above about 45%; inconclusive means no clear call, values can overlap the other calls
Large screens that a line does not name were inactive (follow-up assays come after a bar, where shown). Compounds with a hit are over-represented: about 2.3% of the library has one in this group of screens.

COc1ccc(/C=N/NC(=O)Cc2n[nH]c(=O)[nH]c2=O)cc1	none
CC(C)(C)N=C1C([N+](=O)[O-])=CC=C2C1=NC1(CCCCC1)N2O	none
C#CCOCCOCCOCCNc1nc(N2CCN(C(=O)CCCCCCCCCCNC(=O)[C@H]([C@@H](C)CC)n3cc(CCCCCN)nn3)CC2)nc(N2CCN(C(=O)CCCCCCCCCCNC(=O)[C@H]([C@@H](C)CC)n3cc(CCCCN=C(N)N)nn3)CC2)n1	UBC13 inh 125 (no result: MEKK3 PB1 HTS, MEKK2wt PB1 HTS, MEKK2 mut-MEK5) | Casp3 counter inactive | UBC13 confirm 128
CCOC(=O)c1cc(-c2ccncc2)nc2c1c(C)nn2C	UBC13 inh 113 | Casp3 counter inactive | UBC13 confirm inconclusive
CSCCC(=O)N1CCCC(N2CCN(c3cccc(C(F)(F)F)c3)CC2)C1 (centres undefined)	none
CCN1C(=O)c2cccc3c(NC(=O)c4ccc(S(=O)(=O)N(C)C)cc4)ccc1c23	UBC13 inh 62 | Casp3 counter inactive | UBC13 confirm 76
C#CCOCCOCCOCCNc1nc(N2CCN(C(=O)CCCCCCCCCCNC(=O)Cn3cc(CCCCCN)nn3)CC2)nc(N2CCN(C(=O)CCCCCCCCCCNC(=O)[C@H]([C@@H](C)CC)n3cc(CCCCN=C(N)N)nn3)CC2)n1	UBC13 inh 121 (no result: MEKK3 PB1 HTS, MEKK2wt PB1 HTS, MEKK2 mut-MEK5) | Casp3 counter inactive | UBC13 confirm 124
COc1ccc2c(n1)Sc1nc3ccccc3nc1N2	none (no result: UBC13 inh)
CN1CCN(C(=O)CCN2C(=O)/C(=C/c3ccccc3Cl)SC2=S)CC1	UBC13 inh 69 | Casp3 counter inactive | UBC13 confirm 87
Cc1cc(C)c(OCCN2CCOCC2)c(Cl)c1	none
COC(=O)c1c(C)oc(C)c1S(=O)(=O)N1CCCCC1	none
CC(=O)NC(c1cc(Cl)c2ccccc2c1O)C(C)C (centres undefined)	UBC13 inh 81 (no result: MEKK3 PB1 HTS, MEKK2wt PB1 HTS, MEKK2 mut-MEK5) | Casp3 counter inactive | UBC13 confirm 56
COc1ccc(-c2nnn(CC(=O)Nc3ccc4c(c3)OCCO4)n2)cc1OC	none (no result: MEKK3 PB1 HTS, MEKK2wt PB1 HTS, MEKK2 mut-MEK5)
Nc1nc(SCC(=O)Nc2ccccc2)nc2nc3c(cc12)CCCC3	none
Oc1c(C(c2cccs2)N2CCN(c3cccc(Cl)c3)CC2)sc2ncnn12 (centres undefined)	UBC13 inh 53 | Casp3 counter inactive | UBC13 confirm inactive
O=C(CC1C(=O)NCCN1Cc1ccc(F)cc1)NC1CCCCCCC1 (centres undefined)	none
C=CCCCCCCCCC(=O)N1CCN(c2cc3c(cc2F)c(=O)c(C(=O)O)cn3CC)CC1	UBC13 inh 47 | Casp3 counter inactive | UBC13 confirm inactive
Cc1ccc(NC(=O)CN(C)CC(=O)Nc2ccc(F)c(F)c2F)c(Cl)c1	none
COc1ccc(Cl)cc1NC(=O)NCCN1CCCCC1	none
CCOC(=O)c1cc(-c2ccc(Cl)cc2)nc2c1c(C)nn2CCC#N	UBC13 inh inconclusive
Cc1c(NC(=O)CCCN2C(=O)c3cccc4cccc(c34)C2=O)c(=O)n(-c2ccccc2)n1C	UBC13 inh 81 | Casp3 counter inactive | UBC13 confirm 94
COc1ccc(CCN(C)C(=O)c2ccc(COc3ccccc3)o2)cc1OC	UBC13 inh 46 | Casp3 counter inactive | UBC13 confirm 82
COC(=O)C1=C(C)N(Cc2ccccc2)C(=NCCc2ccccn2)N[C@H]1c1cccc(C(F)(F)F)c1	UBC13 inh 52 (no result: MEKK3 PB1 HTS, MEKK2wt PB1 HTS, MEKK2 mut-MEK5) | Casp3 counter inactive | UBC13 confirm 58
CCC(=O)c1cc2c(C)cc(=O)oc2c(C)c1O	UBC13 inh 45 | Casp3 counter inactive | UBC13 confirm inconclusive
Nc1nonc1-n1nnc(C(=O)N/N=C/c2ccccc2Br)c1CN1CCCC1	UBC13 inh 63 | Casp3 counter inactive | UBC13 confirm inactive
COc1ccc(-c2cc(-c3cccs3)nc(OC)c2C#N)cc1OC	UBC13 inh 50 | Casp3 counter inactive | UBC13 confirm inactive
CC(C)(C)c1ccc(-c2nc3c(C#N)c(-c4ccc5c(c4)OCO5)ccn3n2)cc1	UBC13 inh 48 | Casp3 counter inactive | UBC13 confirm inconclusive
CCOC(=O)c1cccc(NC2c3ccccc3C(=O)N2Cc2ccco2)c1 (centres undefined)	none
Fc1ccccc1OCCCCCN1CCCC1	none
O=S(=O)(Nc1ccc(Br)cn1)c1ccc2ccccc2c1	none
O=C(NNC(=O)c1ccccn1)c1ccc(OC(F)F)cc1	UBC13 inh 96 (no result: MEKK3 PB1 HTS, MEKK2wt PB1 HTS, MEKK2 mut-MEK5) | Casp3 counter 59 | UBC13 confirm 68
COc1ccc(NC(=O)CSc2nc3c(sc4ccccc43)c(=O)n2CCCN2CCCC2)cc1	UBC13 inh 50, MEKK2wt PB1 HTS 176, MEKK2 mut-MEK5 39 | Casp3 counter inactive | UBC13 confirm 54
COc1ccc(-c2cc3ccccc3oc2=O)cc1NC(=S)NC(=O)c1ccc2c(c1)OCCO2	UBC13 inh 49 | Casp3 counter inactive | UBC13 confirm 46
COc1ccc(C(=O)OCC(=O)NC2CCCCCC2)cc1OC	UBC13 inh 66 (no result: MEKK3 PB1 HTS, MEKK2wt PB1 HTS, MEKK2 mut-MEK5) | Casp3 counter inactive | UBC13 confirm inactive
C/C(=N\NC(=O)c1cc(-c2cccnc2)nc2ccccc12)c1ccccc1O	none
CCn1c(=O)c2c(nc3n2CCCN3c2cccc(C)c2)n(C)c1=O	none
COc1ccc(Cl)cc1Nc1nc(NCCO)nc(N2CCCCC2)n1	UBC13 inh 62 | Casp3 counter inactive | UBC13 confirm inactive
CC[C@@H](C)[C@@H]1CN([C@@H](CN2CCC[C@H]2CN2C(N)=NC[C@@H]2Cc2ccccc2)C(C)C)C(=N)N1CCCC1CCCC1	UBC13 inh 72 (no result: MEKK3 PB1 HTS, MEKK2wt PB1 HTS, MEKK2 mut-MEK5) | Casp3 counter inactive | UBC13 confirm 76
CC(C)(C)C1CCC(CN2C(Nc3ccccc3)=NC[C@@H]2Cc2ccccc2)CC1 (some centres undefined)	UBC13 inh 72 (no result: MEKK3 PB1 HTS, MEKK2wt PB1 HTS, MEKK2 mut-MEK5) | Casp3 counter inactive | UBC13 confirm 77
O=S(=O)(c1ccc2ccccc2c1)N1CCCOC1	none
NS(=O)(=O)c1ccc(N/N=C/c2cn(-c3ccccc3)nc2-c2ccccc2)c([N+](=O)[O-])c1	none
COC(=O)C1=C(C)N(Cc2ccccc2)C(=NCc2ccc(OC)cc2)N[C@H]1c1cccc(F)c1	UBC13 inh 74 | Casp3 counter inactive | UBC13 confirm 66
CCn1c2ccccc2c2nc3ccccc3nc21	UBC13 inh 66 | Casp3 counter 48 | UBC13 confirm inactive
CC(=O)c1cn(S(=O)(=O)c2ccccc2)c2ccccc12	UBC13 inh 91 | Casp3 counter inactive | UBC13 confirm 88
CCC(C)(C)NC(=O)CN(C(=O)c1snc(C(N)=O)c1N)c1ccc2nc(C)sc2c1	UBC13 inh 74 | Casp3 counter inactive | UBC13 confirm 83
COc1ccc(/C=C2\N=C(C)OC2=O)cc1OC	none
